Assay results from PubChem BioAssay (NCI).
The panel holds about 83,000 compounds, 20% with a hit somewhere; the sample as a whole holds those more often.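 Interpretation: 100, growth as untreated; towards 0, rising growth inhibition; 0, no net growth; 0 to -100, cell death. Compounds scoring below 10 were considered active.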 A number with no mark means an inactive call. Activity calls are given as the source filed them.

Legend:
Experiment in all cases: NCI-60 one-dose screen, 48 h (100 = growth as untreated, 0 = no growth, -100 = all killed)
[1] = tested on: RPMI-8226 leukemia; conditions: 10 µM unless noted
[2] = tested on: OVCAR-8 ovarian; conditions: 10 µM unless noted
[3] = tested on: OVCAR-5 ovarian; conditions: 10 µM unless noted
[4] = tested on: OVCAR-4 ovarian; conditions: 10 µM unless noted
[5] = tested on: SK-OV-3 ovarian; conditions: 10 µM unless noted
[6] = tested on: IGROV1 ovarian; conditions: 10 µM unless noted
[7] = tested on: OVCAR-3 ovarian; conditions: 10 µM unless noted
[8] = tested on: HS 578T breast; conditions: 10 µM
[9] = tested on: NCI/ADR-RES ovarian; conditions: 10 µM unless noted
[10] = tested on: T-47D breast; conditions: 10 µM unless noted
[11] = tested on: BT-549 breast; conditions: 10 µM unless noted
[12] = tested on: MDA-MB-435 melanoma; conditions: 10 µM unless noted
[13] = tested on: SW-620 colon; conditions: 10 µM unless noted
[14] = tested on: MCF7 breast; conditions: 10 µM unless noted
[15] = tested on: HCT-116 colon; conditions: 10 µM unless noted
[16] = tested on: HCC-2998 colon; conditions: 10 µM unless noted
[17] = tested on: KM12 colon; conditions: 10 µM unless noted

Compound	growth [1]	growth [2]	growth [3]	growth [4]	growth [5]	growth [6]	growth [7]	growth [8]	growth [9]	growth [10]	growth [11]	growth [12]	growth [13]	growth [14]	growth [15]	growth [16]	growth [17]
CN(C)c1ccc(N2Cc3ccccc3OC3=C2C(=O)c2c(O)ccc(O)c2C3=O)cn1	-17.2% (active)	-12.1% (active)	-50.6% (active)	-98.2% (active)	-7.84% (active)	-63.3% (active)	-95.8% (active)	44.7%	3.51% (active)	-47.9% (active)	-71.2% (active)	-21.3% (active)	-58.3% (active)	-55% (active)	-86.8% (active)	-75.2% (active)	-41.9% (active)
CCCCCCCCCC1=NC(C)(C)CN1C(C)(C)CO	81%	102%	88.3%	117%	124%	72.1%	86.1%	100%	95.7%	153%	105%	110%	93.8%	95.3%	69.3%	84.1%	97.6%
O=C(Nc1cccc(Cl)c1)Nc1cc(C(F)(F)F)ccc1Cl	-14% (active)	15.2%	44.2%	11.6%	9.3% (active)	14.3%	18.9%	55.9%	2.25% (active)	5.15% (active)	25.8%	8.14% (active)	-16.1% (active)	16.1%	-13.3% (active)	13.2%	-45.1% (active)
C=CCn1c(SCC(=O)Nc2ccc(/C(C)=N\O)cc2)nnc1-c1cc(-c2ccccc2)nc2ccccc12	47.1%	53.5%	85.8%	75%	79.6%	0.364% (active)	58.3%	85.8%	52.8%	15.2%	54%	56.1%	51.9%	21%	44%	62.1%	44.8%
CCCCCCCCCCCCCC(=S)NCCCC[C@H](NC(=O)OCc1ccccc1)C(=O)Nc1ccccc1	32%	40.3%	89.5%	54.6%	78.2%	54%	22.1%	61.1%	34.8%	43.5%	107%	51.4%	32.7%	42.4%	25%		25.9%
COc1ccc(CCN2COc3c([C@@H](C)CCC=C(C)C)ccc(C)c3C2)cc1OC	28.5%	72.1%	83%	39.7%	82.6%	68.3%	30.2%	76.9%	44.6%	-23% (active)	87.9%	61.4%	40.4%	40.6%	25.9%	-70.3% (active)	51.8%
CCOc1ccc([C@@H]2[C@@H](Oc3ccccc3)C(=O)N2c2cc(OC)c(OC)c(OC)c2)cc1	5.16% (active)	24.2%	43%	43.9%	29.6%	21.5%	-8.31% (active)	34.6%	14%	91.8%	-18.2% (active)	-25% (active)	20.8%	16.9%	-3.96% (active)	16.2%	11.5%
COCCn1c(Nc2ccc(C(=O)NO)cc2)nc2ccccc21	44%	37.3%	47.4%	72.2%	49.2%	57.5%	83.5%	80.7%	-9.22% (active)	35.3%	86.6%	46%	29.6%	61.4%	19.4%	73.3%	51.9%
Cc1ccc(S(=O)(=O)NC(CCC(=O)Nc2ccc(Cl)cc2)C(=O)Nc2ccc(Cl)cc2)cc1 (stereo unspecified)	13.5%	39.2%	67.8%	26.3%	26.2%	34.6%	7.96% (active)	29.8%		16.5%	27.3%	38.4%	31.1%	30%	23.8%	23.5%	12.8%
